# Laboratory results reported in paper PMC12820563, “FoxP3 forms a head-to-head dimer in vivo and stabilizes its multimerization on adjacent microsatellites”.
# In all, about 16,000 sequences were measured (“rpm ratio (pull-down/input)”: median about 0.94, highest 2% from about 1.7 on). For the sample, the highest values were picked, then their nearest neighbours and some sequences at random.
# Molecular target: T1, MBP-FoxP1dN (Mus musculus, UniProt P58462 326-579)
# T1 sequence: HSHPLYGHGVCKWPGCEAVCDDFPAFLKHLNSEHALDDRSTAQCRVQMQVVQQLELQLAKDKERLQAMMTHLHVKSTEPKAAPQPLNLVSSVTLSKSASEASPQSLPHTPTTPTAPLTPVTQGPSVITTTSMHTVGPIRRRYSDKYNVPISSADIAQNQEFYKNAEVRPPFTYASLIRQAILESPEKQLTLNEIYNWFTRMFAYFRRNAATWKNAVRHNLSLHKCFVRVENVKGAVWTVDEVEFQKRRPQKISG
# Assay: PD-seq (MBP pull-down with sequencing); 20 mM Tris-HCl pH 7.5, 100 mM NaCl, 1.5 mM MgCl2, 0.4 uM protein, 0.1 uM dsDNA library, 30 min, room temperature, amylose pull-down; high values mean tight binding
# Details: protein: recombinant; tags: His6-MBP; chain copies: 2; dsDNA, one strand shown
# How it was run: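 The N-terminus-lacking fragment of mouse FoxP3 or FoxP1 carried a His6-MBP tag and was expressed in E. coli. At 0.4 µM it was incubated with 0.1 µM Klenow-filled degenerate double-stranded DNA library for 30 min at room temperature in Tris pH 7.5 buffer with NaCl and MgCl2, and complexes were caught on amylose resin, washed three times, released with proteinase K, PCR-barcoded and Illumina-sequenced. Binding is reads-per-million enrichment of pull-down over input with replicates pooled.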
row,Sequence,binding signal
1,GATGATTGTTCTCCCAGCTGATGAATTGGTGTTTTCGAGTAAACAAATTTTCCTAATCTTTCTGTTCAAGCGCCATCTAC,2.65 RPM ratio (pull-down/input)
2,GATGATTGTTCTCCCAGCTGATGAATTTCCTATTTCGAGTAAACAAATTTTCCTAATCTTTCTGTTCAAGCGCCATCTAC,0.887 RPM ratio (pull-down/input)
3,GATGATTGTTCTCCCAGCTGATGAATTGACAACATCGAGTAAACAAATTTTCCTAATCTTTCTGTTCAAGCGCCATCTAC,2.29 RPM ratio (pull-down/input)
4,GATGATTGTTCTCCCAGCTGATGAATTAGATTGCTCGAGTAAACAAATTTTCCTAATCTTTCTGTTCAAGCGCCATCTAC,0.987 RPM ratio (pull-down/input)
5,GATGATTGTTCTCCCAGCTGATGAATTATTGAAATCGAGTAAACAAATTTTCCTAATCTTTCTGTTCAAGCGCCATCTAC,1.23 RPM ratio (pull-down/input)
6,GATGATTGTTCTCCCAGCTGATGAATTCGCTGTATCGAGTAAACAAATTTTCCTAATCTTTCTGTTCAAGCGCCATCTAC,1.04 RPM ratio (pull-down/input)
7,GATGATTGTTCTCCCAGCTGATGAATTTAACGCCTCGAGTAAACAAATTTTCCTAATCTTTCTGTTCAAGCGCCATCTAC,0.91 RPM ratio (pull-down/input)
8,GATGATTGTTCTCCCAGCTGATGAATTATGTTCTTCGAGTAAACAAATTTTCCTAATCTTTCTGTTCAAGCGCCATCTAC,1.15 RPM ratio (pull-down/input)
9,GATGATTGTTCTCCCAGCTGATGAATTTGATGACTCGAGTAAACAAATTTTCCTAATCTTTCTGTTCAAGCGCCATCTAC,0.974 RPM ratio (pull-down/input)
10,GATGATTGTTCTCCCAGCTGATGAATTATAAAAATCGAGTAAACAAATTTTCCTAATCTTTCTGTTCAAGCGCCATCTAC,1.08 RPM ratio (pull-down/input)
11,GATGATTGTTCTCCCAGCTGATGAATTGTTGACTTCGAGTAAACAAATTTTCCTAATCTTTCTGTTCAAGCGCCATCTAC,2.11 RPM ratio (pull-down/input)
12,GATGATTGTTCTCCCAGCTGATGAATTCTCAACCTCGAGTAAACAAATTTTCCTAATCTTTCTGTTCAAGCGCCATCTAC,0.795 RPM ratio (pull-down/input)
13,GATGATTGTTCTCCCAGCTGATGAATTCAAGCTCTCGAGTAAACAAATTTTCCTAATCTTTCTGTTCAAGCGCCATCTAC,0.854 RPM ratio (pull-down/input)
14,GATGATTGTTCTCCCAGCTGATGAATTCGCGTATTCGAGTAAACAAATTTTCCTAATCTTTCTGTTCAAGCGCCATCTAC,0.979 RPM ratio (pull-down/input)
15,GATGATTGTTCTCCCAGCTGATGAATTTGATATGTCGAGTAAACAAATTTTCCTAATCTTTCTGTTCAAGCGCCATCTAC,1 RPM ratio (pull-down/input)
16,GATGATTGTTCTCCCAGCTGATGAATTTGCGGACTCGAGTAAACAAATTTTCCTAATCTTTCTGTTCAAGCGCCATCTAC,0.882 RPM ratio (pull-down/input)
17,GATGATTGTTCTCCCAGCTGATGAATTAAATGTATCGAGTAAACAAATTTTCCTAATCTTTCTGTTCAAGCGCCATCTAC,1.4 RPM ratio (pull-down/input)
18,GATGATTGTTCTCCCAGCTGATGAATTCGTTGTATCGAGTAAACAAATTTTCCTAATCTTTCTGTTCAAGCGCCATCTAC,1.3 RPM ratio (pull-down/input)
19,GATGATTGTTCTCCCAGCTGATGAATTAGTGCGTTCGAGTAAACAAATTTTCCTAATCTTTCTGTTCAAGCGCCATCTAC,1.1 RPM ratio (pull-down/input)
20,GATGATTGTTCTCCCAGCTGATGAATTATAAACATCGAGTAAACAAATTTTCCTAATCTTTCTGTTCAAGCGCCATCTAC,2.42 RPM ratio (pull-down/input)

row,Sequence,binding signal
1,GATGATTGTTCTCCCAGCTGATGAATTGACGTAATCGAGTAAACAAATTTTCCTAATCTTTCTGTTCAAGCGCCATCTAC,1.75 RPM ratio (pull-down/input)
2,GATGATTGTTCTCCCAGCTGATGAATTCGGTAGATCGAGTAAACAAATTTTCCTAATCTTTCTGTTCAAGCGCCATCTAC,0.874 RPM ratio (pull-down/input)
3,GATGATTGTTCTCCCAGCTGATGAATTGTCACCATCGAGTAAACAAATTTTCCTAATCTTTCTGTTCAAGCGCCATCTAC,1.13 RPM ratio (pull-down/input)
4,GATGATTGTTCTCCCAGCTGATGAATTACCATTTTCGAGTAAACAAATTTTCCTAATCTTTCTGTTCAAGCGCCATCTAC,1.18 RPM ratio (pull-down/input)
5,GATGATTGTTCTCCCAGCTGATGAATTTCTGTGCTCGAGTAAACAAATTTTCCTAATCTTTCTGTTCAAGCGCCATCTAC,0.877 RPM ratio (pull-down/input)
6,GATGATTGTTCTCCCAGCTGATGAATTGTATTCTTCGAGTAAACAAATTTTCCTAATCTTTCTGTTCAAGCGCCATCTAC,1.26 RPM ratio (pull-down/input)
7,GATGATTGTTCTCCCAGCTGATGAATTTATCAGATCGAGTAAACAAATTTTCCTAATCTTTCTGTTCAAGCGCCATCTAC,1.03 RPM ratio (pull-down/input)
8,GATGATTGTTCTCCCAGCTGATGAATTTAATGTTTCGAGTAAACAAATTTTCCTAATCTTTCTGTTCAAGCGCCATCTAC,1.15 RPM ratio (pull-down/input)
9,GATGATTGTTCTCCCAGCTGATGAATTTCCGAGGTCGAGTAAACAAATTTTCCTAATCTTTCTGTTCAAGCGCCATCTAC,0.721 RPM ratio (pull-down/input)
10,GATGATTGTTCTCCCAGCTGATGAATTACTAATATCGAGTAAACAAATTTTCCTAATCTTTCTGTTCAAGCGCCATCTAC,1.73 RPM ratio (pull-down/input)
11,GATGATTGTTCTCCCAGCTGATGAATTCAATTTGTCGAGTAAACAAATTTTCCTAATCTTTCTGTTCAAGCGCCATCTAC,1.07 RPM ratio (pull-down/input)
12,GATGATTGTTCTCCCAGCTGATGAATTTGCATCCTCGAGTAAACAAATTTTCCTAATCTTTCTGTTCAAGCGCCATCTAC,1.77 RPM ratio (pull-down/input)
13,GATGATTGTTCTCCCAGCTGATGAATTTAGTCTCTCGAGTAAACAAATTTTCCTAATCTTTCTGTTCAAGCGCCATCTAC,0.934 RPM ratio (pull-down/input)
14,GATGATTGTTCTCCCAGCTGATGAATTATCGTGTTCGAGTAAACAAATTTTCCTAATCTTTCTGTTCAAGCGCCATCTAC,1.08 RPM ratio (pull-down/input)
15,GATGATTGTTCTCCCAGCTGATGAATTCGTCAGTTCGAGTAAACAAATTTTCCTAATCTTTCTGTTCAAGCGCCATCTAC,0.905 RPM ratio (pull-down/input)
16,GATGATTGTTCTCCCAGCTGATGAATTTGCTTTATCGAGTAAACAAATTTTCCTAATCTTTCTGTTCAAGCGCCATCTAC,1.1 RPM ratio (pull-down/input)
17,GATGATTGTTCTCCCAGCTGATGAATTAACACATTCGAGTAAACAAATTTTCCTAATCTTTCTGTTCAAGCGCCATCTAC,1.18 RPM ratio (pull-down/input)
18,GATGATTGTTCTCCCAGCTGATGAATTGTGCTGCTCGAGTAAACAAATTTTCCTAATCTTTCTGTTCAAGCGCCATCTAC,0.988 RPM ratio (pull-down/input)
19,GATGATTGTTCTCCCAGCTGATGAATTGTATTGATCGAGTAAACAAATTTTCCTAATCTTTCTGTTCAAGCGCCATCTAC,2.22 RPM ratio (pull-down/input)
20,GATGATTGTTCTCCCAGCTGATGAATTCTAATAGTCGAGTAAACAAATTTTCCTAATCTTTCTGTTCAAGCGCCATCTAC,0.905 RPM ratio (pull-down/input)
